# Measurements as given in PubChem BioAssay (NCI).
# About 79,000 compounds went through this panel and 15% of them were active in at least one assay; those are over-represented in the sample as a whole. Values without a mark were called inactive. Activity calls are given as the source filed them. No stated cut-off is given here; in the data, active means growth inhibition above about 70%; inactive means the rest.
# Legend:
# [1] = NCI Yeast Anticancer Drug Screen. Data for the rad52 strain (AID 147);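 further: 0% = growth of vehicle-treated control cultures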; details: S. cerevisiae rad52 mutant growth inhibition, hits give high values
# Procedure, shortened: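 Vehicle-treated cultures served as the reference for growth inhibition of compound-exposed yeast bearing a DNA repair mutation.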
# [2] = NCI Yeast Anticancer Drug Screen. Data for the wt1 strain (AID 149);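 further: 0% = growth of vehicle-treated wt1 cultures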; details: S. cerevisiae wt1 strain (SPY 50644) growth inhibition, hits give high values
# Procedure, shortened: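 Growth inhibition read against vehicle controls after compound exposure of the wt1 yeast strain.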
# [3] = NCI Yeast Anticancer Drug Screen. Data for the rad50EPP+ strain (AID 151);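 further: 0% = growth of vehicle-treated control cultures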; details: S. cerevisiae rad50 mutant strain, hits give high values
# Procedure, shortened: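 In this screen, rad50EPP+ yeast were exposed to compounds. Growth inhibition was scored against vehicle-treated controls.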
# [4] = NCI Yeast Anticancer Drug Screen. Data for the mgt1 strain (AID 153); details: S. cerevisiae mgt1 mutant growth inhibition, hits give high values
# Procedure, shortened: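 mgt1 strain exposed; growth vs vehicle control recorded as inhibition.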
# [5] = NCI Yeast Anticancer Drug Screen. Data for the rad50 strain (AID 155);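 further: 0% = growth of vehicle-only cultures of the same strain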; details: S. cerevisiae rad50 strain growth inhibition, hits give high values
# Procedure, shortened: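 Readout: growth inhibition relative to vehicle-treated cultures. Compound exposure was carried out in a genetically defined yeast strain deficient in DNA damage repair.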
# [6] = NCI Yeast Anticancer Drug Screen. Data for the mec2-1 strain (AID 157); details: S. cerevisiae mec2-1 strain, hits give high values
# Procedure, shortened: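 Vehicle-treated cultures served as reference for growth inhibition of compound-exposed mec2-1 yeast.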
# [7] = NCI Yeast Anticancer Drug Screen. Data for the rad14 strain (AID 159);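 further: 0% = growth of vehicle-treated control cultures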; details: S. cerevisiae rad14 strain growth inhibition, hits give high values
# Procedure, shortened: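 Growth inhibition vs vehicle controls; genetically altered yeast strain (DNA damage repair defect) treated with test compounds.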
# [8] = NCI Yeast Anticancer Drug Screen. Data for the sgs1 mgt1 strain (AID 161);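 further: 0% = growth of cultures given vehicle only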; details: S. cerevisiae sgs1 mgt1 strain, hits give high values
# Procedure, shortened: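 Genetically altered yeast, compound exposure, growth inhibition relative to vehicle.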
# [9] = NCI Yeast Anticancer Drug Screen. Data for the CLN2oe strain (AID 163);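 further: 0% = growth of vehicle-only control cultures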; details: S. cerevisiae CLN2oe strain, hits give high values
# Procedure, shortened: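 Inhibition relative to vehicle-treated yeast is reported. Cells: strain with genetic alteration in cell-cycle control, grown with compound.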
# [10] = NCI Yeast Anticancer Drug Screen. Data for the cln2 rad14 strain (AID 165);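 further: 0% = growth equal to vehicle treated cultures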; details: S. cerevisiae cln2 rad14 strain, hits give high values
# Procedure, shortened: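 Each compound was tested on cln2 rad14 yeast. Inhibition of growth was calculated against vehicle-exposed controls.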
# [11] = NCI Yeast Anticancer Drug Screen. Data for the bub3 strain (AID 167); details: S. cerevisiae bub3 mutant strain, hits give high values
# Procedure, shortened: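 Readout: yeast growth inhibition, expressed relative to vehicle-only wells. The test organism is a mutant strain from a panel with lesions in DNA repair or checkpoint genes.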
# [12] = NCI Yeast Anticancer Drug Screen. Data for the wt2 strain (AID 169);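 further: 0% = growth of vehicle-treated yeast cultures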; details: S. cerevisiae wt2 strain growth inhibition, hits give high values
# Procedure, shortened: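 Inhibition of yeast growth was determined after compound treatment, normalised to controls receiving only vehicle.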
# [13] = NCI Yeast Anticancer Drug Screen. Data for the mlh1 strain (AID 171);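 further: 0% = growth of vehicle-treated control cultures of the same strain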; details: S. cerevisiae mlh1 strain growth inhibition, hits give high values
# Procedure, shortened: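 Vehicle-normalised growth inhibition of a repair- or checkpoint-altered yeast strain following compound treatment.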
# [14] = NCI Yeast Anticancer Drug Screen. Data for the sgs1 strain (AID 173);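 further: 0% = growth of vehicle-only control cultures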; details: S. cerevisiae sgs1 mutant, hits give high values
# Procedure, shortened: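 Screen format: yeast with repair or checkpoint alterations, compound exposure, growth read relative to vehicle.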
# [15] = NCI Yeast Anticancer Drug Screen. Data for the mlh1 rad18 strain (AID 175); details: S. cerevisiae mlh1 rad18 strain growth inhibition, hits give high values
# Procedure, shortened: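 Vehicle-treated cultures served as the reference for growth inhibition in a yeast strain carrying DNA damage repair alterations exposed to each compound.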
# [16] = NCI Yeast Anticancer Drug Screen. Data for the rad18 strain (AID 177); details: S. cerevisiae rad18 mutant growth inhibition, hits give high values
# Procedure, shortened: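 Test articles were incubated with altered yeast defective in DNA damage repair. Results are given as inhibition of growth versus vehicle.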
# [17] = at 5.0 µM (retest, dose inferred, filed as 0.5)
# [18] = at 50.0 µM (retest, dose inferred, filed as 5.0)
smiles,measurement,setting,value
NC(N)=N/N=C/c1cc(Cl)cc(Cl)c1O,growth inhibition,[1]; at 1.2 µM,5%
same,growth inhibition,[1]; at 3.7 µM,4%
same,growth inhibition,[1]; at 11.0 µM,21%
same,growth inhibition,[1]; at 33.0 µM,51%
same,growth inhibition,[1]; at 100.0 µM,98% (active)
same,growth inhibition,[2]; at 1.2 µM,-14%
same,growth inhibition,[2]; at 3.7 µM,-19%
same,growth inhibition,[2]; at 11.0 µM,-29%
same,growth inhibition,[2]; at 33.0 µM,1%
same,growth inhibition,[2]; at 100.0 µM,95% (active)
same,growth inhibition,[3]; at 1.2 µM,19%
same,growth inhibition,[3]; at 3.7 µM,49%
same,growth inhibition,[3]; at 11.0 µM,50%
same,growth inhibition,[3]; at 33.0 µM,60%
same,growth inhibition,[3]; at 100.0 µM,74% (active)
same,growth inhibition,[4]; at 1.2 µM,18%
same,growth inhibition,[4]; at 3.7 µM,17%
same,growth inhibition,[4]; at 11.0 µM,33%
same,growth inhibition,[4]; at 33.0 µM,88% (active)
same,growth inhibition,[4]; at 100.0 µM,99% (active)
same,growth inhibition,[5]; at 1.2 µM,-15%
same,growth inhibition,[5]; at 3.7 µM,-7%
same,growth inhibition,[5]; [17],63%
same,growth inhibition,[5]; at 11.0 µM,4%
same,growth inhibition,[5]; at 33.0 µM,46%
same,growth inhibition,[5]; [18],95% (active)
same,growth inhibition,[5]; at 50.0 µM,79.7% (active)
same,growth inhibition,[5]; at 100.0 µM,97% (active)
same,growth inhibition,[6]; at 1.2 µM,-29%
same,growth inhibition,[6]; at 3.7 µM,-18%
same,growth inhibition,[6]; [17],73% (active)
same,growth inhibition,[6]; at 11.0 µM,-21%
same,growth inhibition,[6]; at 33.0 µM,23%
same,growth inhibition,[6]; [18],96% (active)
same,growth inhibition,[6]; at 50.0 µM,61.9%
same,growth inhibition,[6]; at 100.0 µM,98% (active)
same,growth inhibition,[7]; at 1.2 µM,-8%
same,growth inhibition,[7]; at 3.7 µM,1%
same,growth inhibition,[7]; at 11.0 µM,12%
same,growth inhibition,[7]; at 33.0 µM,72% (active)
same,growth inhibition,[7]; at 100.0 µM,98% (active)
same,growth inhibition,[8]; [17],4%
same,growth inhibition,[8]; [18],98% (active)
same,growth inhibition,[9]; at 1.2 µM,15%
same,growth inhibition,[9]; at 3.7 µM,23%
same,growth inhibition,[9]; at 11.0 µM,21%
same,growth inhibition,[9]; at 33.0 µM,33%
same,growth inhibition,[9]; at 100.0 µM,93% (active)
same,growth inhibition,[10]; [17],54%
same,growth inhibition,[10]; [18],93% (active)
same,growth inhibition,[11]; at 1.2 µM,-7%
same,growth inhibition,[11]; at 3.7 µM,-6%
same,growth inhibition,[11]; [17],46%
same,growth inhibition,[11]; at 11.0 µM,4%
same,growth inhibition,[11]; at 33.0 µM,49%
same,growth inhibition,[11]; [18],96% (active)
same,growth inhibition,[11]; at 100.0 µM,97% (active)
same,growth inhibition,[12]; at 1.2 µM,-49%
same,growth inhibition,[12]; at 3.7 µM,-40%
same,growth inhibition,[12]; at 11.0 µM,-30%
same,growth inhibition,[12]; at 33.0 µM,30%
same,growth inhibition,[12]; at 100.0 µM,97% (active)
same,growth inhibition,[13]; at 1.2 µM,12%
same,growth inhibition,[13]; at 3.7 µM,9%
same,growth inhibition,[13]; at 11.0 µM,21%
same,growth inhibition,[13]; at 33.0 µM,68%
same,growth inhibition,[13]; at 100.0 µM,98% (active)
same,growth inhibition,[14]; at 1.2 µM,-12%
same,growth inhibition,[14]; at 3.7 µM,-14%
same,growth inhibition,[14]; at 11.0 µM,-1%
same,growth inhibition,[14]; at 33.0 µM,37%
same,growth inhibition,[14]; at 100.0 µM,98% (active)
same,growth inhibition,[15]; [17],55%
same,growth inhibition,[15]; [18],97% (active)
same,growth inhibition,[15]; at 50.0 µM,58.2%
same,growth inhibition,[16]; at 1.2 µM,-8%
same,growth inhibition,[16]; at 3.7 µM,-11%
same,growth inhibition,[16]; at 11.0 µM,-6%
same,growth inhibition,[16]; at 33.0 µM,49%
same,growth inhibition,[16]; at 100.0 µM,95% (active)
